Measured values published in PubChem BioAssay AID1159580 (chemical genetic matrix, 2015).
Several values for one entry are separate records, joined by “and”; a condition that tells them apart may be missing. Equal entries are not always repeated. Screen size: about 5,500 compounds; about 2,000 (36%) were called active. Another 18% or so got no clear call; they are omitted. Cut-off read from the data, not from the text of the source: active = normalized growth mostly below about 0.91 (no sharp cut-off); inconclusive = no clear call, values can overlap the other calls; inactive = mostly above about 0.92. The list shows a part of the results.

Assay: chemical genetic growth profiling, strain panel (AID 1159580);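 note: tested at 20 µM; growth read once vehicle control cultures reached saturation at 30 °C; 1 = growth at the plate median or of vehicle wells; lower values mean less growth of the strain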
Conditions: S. cerevisiae deletion strains, growth OD

Measured: normalized growth

CC(CCc1ccccc1)NC(C)C(O)c1ccc(O)cc1 (stereo not given)
inactive: locus YAL021C, strain ccr4, active compounds read low 0.992 | locus YAL026C, strain drs2, active compounds read low 0.995 | locus YAL030W, strain snc1, active compounds read low 0.999 | locus YAL040C, strain CLN3, active compounds read low 1.01 | locus YBL061C, strain skt5, active compounds read low 0.997 | locus YBR009C, strain hhf1, active compounds read low 1 | locus YBR021W, strain FUR4, active compounds read low 0.997 | locus YBR023C, strain chs3, active compounds read low 1.01 | locus YBR171W, strain sec66, active compounds read low 1.01 | locus YBR229C, strain ROT2, active compounds read low 0.955 | locus YBR231C, strain swc5, active compounds read low 1 | locus YBR279W, strain paf1, active compounds read low 0.995 | locus YCL011C, strain gbp2, active compounds read low 1.01 | locus YCL016C, strain dcc1, active compounds read low 1.01 | locus YCL029C, strain bik1, active compounds read low 0.981 | locus YCL061C, strain MRC1 (second series), active compounds read low 1 | locus YCL061C, strain MRC1, active compounds read low 0.998 | locus YCL069W, strain vba3, active compounds read low 0.998 | locus YCR088W, strain abp1, active compounds read low 1.01 | locus YDL005C, strain med2, active compounds read low 0.999 | locus YDL035C, strain GPR1, active compounds read low 0.977 | locus YDL040C, strain nat1, active compounds read low 1 | locus YDL074C, strain BRE1, active compounds read low 0.953 | locus YDL101C, strain DUN1, active compounds read low 0.978 | locus YDL134C, strain PPH21, active compounds read low 1 | locus YDL185W, strain tfp1, active compounds read low 0.984 | locus YDL192W, strain arf1, active compounds read low 0.992 | locus YDR001C, strain nth1, active compounds read low 0.999 | locus YDR069C, strain doa4, active compounds read low 0.977 | locus YDR101C, strain arx1, active compounds read low 0.998 | locus YDR137W, strain rgp1, active compounds read low 0.989 | locus YDR150W, strain NUM1, active compounds read low 0.984 | locus YDR159W, strain sac3, active compounds read low 0.99 | locus YDR162C, strain NBP2, active compounds read low 0.991 | locus YDR195W, strain ref2 1 | locus YDR297W, strain sur2, active compounds read low 0.993 | locus YDR318W, strain mcm21, active compounds read low 1 | locus YDR334W, strain swr1, active compounds read low 1.01 | locus YDR335W, strain msn5, active compounds read low 0.995 | locus YDR363W, strain ESC2, active compounds read low 0.998 | locus YDR388W, active compounds read low 0.993 | locus YDR392W, strain spt3, active compounds read low 0.963 | locus YDR502C, strain sam2, active compounds read low 1 | locus YEL003W, strain gim4, active compounds read low 0.979 | locus YEL037C, strain rad23, active compounds read low 1 | locus YEL061C, strain CIN8 (second series), active compounds read low 1 | locus YEL061C, strain CIN8, active compounds read low 0.987 | locus YER002W, strain NOP16, active compounds read low 1 | locus YER015W, strain faa2, active compounds read low 0.998 | locus YER016W, strain bim1, active compounds read low 0.999 | locus YER110C, active compounds read low 0.962 | locus YER111C, strain swi4, active compounds read low 0.999 | locus YER155C, strain BEM2 (second series), active compounds read low 1 | locus YER155C, strain BEM2, active compounds read low 0.993 | locus YER167W, strain BCK2, active compounds read low 0.99 | locus YFR010W, strain ubp6, active compounds read low 1 | locus YGL078C, strain dbp3, active compounds read low 0.993 | locus YGL086W, strain mad1, active compounds read low 0.975 | locus YGL167C, strain pmr1, active compounds read low 1 | locus YGL173C, strain kem1, active compounds read low 1.01 | locus YGL227W, strain vid30, active compounds read low 1 | locus YGL240W, strain doc1, active compounds read low 0.993 | locus YGL248W, strain PDE1, active compounds read low 0.97 | locus YGL253W, strain hxk2, active compounds read low 0.997 | locus YGR078C, strain PAC10, active compounds read low 0.981 | locus YGR135W, strain pre9, active compounds read low 0.989 | locus YGR229C, strain SMI1, active compounds read low 0.989 | locus YGR252W, strain gcn5, active compounds read low 0.974 | locus YHR013C, strain ard1, active compounds read low 0.991 | locus YHR027C, strain rpn1, active compounds read low 1.02 | locus YHR030C, strain SLT2, active compounds read low 0.995 and 0.972 | locus YHR079C, strain IRE1 (second series), active compounds read low 1 | locus YHR079C, strain IRE1, active compounds read low 0.959 | locus YHR094C, strain hxt1, active compounds read low 1 | locus YHR129C, strain ARP1, active compounds read low 0.987 | locus YHR142W, strain chs7, active compounds read low 1.01 | locus YHR200W, strain rpn10, active compounds read low 0.997 | locus YIL066C, strain RNR3, active compounds read low 0.988 | locus YIL073C, strain SPO22, active compounds read low 0.979 | locus YIL125W, strain kgd1, active compounds read low 0.989 | locus YIR030C, strain dcg1, active compounds read low 0.983 | locus YJL092W, strain hpr5, active compounds read low 1.01 | locus YJL095W, strain BCK1 (second series), active compounds read low 1.02 | locus YJL095W, strain BCK1, active compounds read low 0.981 and 0.985 | locus YJL115W, strain asf1, active compounds read low 1.01 | locus YJL129C, strain trk1, active compounds read low 0.98 | locus YJL134W, strain LCB3, active compounds read low 0.993 | locus YJL154C, strain vps35, active compounds read low 0.996 | locus YJL164C, strain tpk1, active compounds read low 0.992 | locus YJL166W, strain qcr8, active compounds read low 1 | locus YJL168C, strain set2, active compounds read low 0.991 | locus YJL187C, strain SWE1 (second series), active compounds read low 0.982 | locus YJL187C, strain SWE1, active compounds read low 1 | locus YJR043C, strain POL32, active compounds read low 1 | locus YJR066W, strain TOR1, active compounds read low 0.925
